Compound activity as filed in PubChem.
Ba/F3 V617F tox: lowers viability of Ba/F3 cells expressing EpoR and JAK2V617F. ATP luminescence. inhibition, % at 5.6 µM. actives 1.1% (n = 220,000);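 active = inhibition above the campaign mean plus 3 SD over all tested compounds, cut at about 24% in these data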;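 also: cytokine-independent growth of Ba/F3 cells driven by EpoR plus mutant JAK2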
KLF5 inh: kruppel-like factor 5 inhibition | inhibition, % at 5 µM | actives 0.23% (n = 290,000) | DLD-1 KLF5 promoter-luciferase reporter, luminescence;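 active = inhibition above a per-plate limit of that plate's mean compound inhibition plus 3 SD, cut at about 60% in these data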;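 also: higher means less KLF5 promoter-driven luciferase light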
aSyn UTR inh: 5' untranslated region of α-synuclein, MLPCN primary screen. alpha-synuclein 5'UTR reporter, inhibitor activity. inhibition, % (tested at 7.5 µM). actives 0.82% (n = 300,000); in the data active = inhibition above about 60%; inconclusive = no clear call, values can overlap the other calls;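 also: H4 neuroglioblastoma cells stably carrying SNCA 5'UTR luciferase fusion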
IEC-6 cytotox: counter-screen for KLF5 inhibitors: cytotoxicity in IEC-6 cells. IEC-6 cytotoxicity, luminescence viability. inhibition, % at 5 µM. actives 0.78% (n = 290,000). AID 1825; in the data active = inhibition above about 22%
APP 5UTR inh: APP translation inhibition. AID 1285. SH-SY5Y APP 5'UTR-luciferase reporter, luminescence. inhibition, % at 2 µM. actives 0.82% (n = 190,000);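 active = inhibition above a set limit, derived from the sample mean plus 3 SD, cut at about 45% in these data; inconclusive = one replicate passes the limit while the other fails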
BaF3 tox: parental Ba/F3 viability inhibition as JAK2V617F counter-screen. CellTiter-Glo ATP luminescence. inhibition, % at 5.6 µM. actives 1.1% (n = 220,000);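 active = inhibition above a per-campaign cutoff, the mean inhibition of all tested compounds plus 3 SD, cut at about 27% in these data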
Numbers stand for hits; 0 = inactive; ? = inconclusive; - = not tested or not shown. The list is not random: actives were taken first. Their share in the collection is about 2.1%.

SMILES	Ba/F3 V617F tox	KLF5 inh	aSyn UTR inh	IEC-6 cytotox	APP 5UTR inh	BaF3 tox
COC(=O)CN(C#N)c1nc(OC)nc(N(C)C)n1	0	0	0	0	0	0
Cc1ccn2c(Nc3ccccc3C)c(-c3ccccn3)nc2c1	0	0	0	0	0	0
CN1/C(=C/c2cc[n+](C)c3ccccc23)C=Cc2ccccc21	76	0	-	0	0	63
O=C(CC(C(=O)N1CCc2ccccc21)n1ccnc1)NCC1CCCO1 (centres undefined)	0	0	0	0	0	95
O=C1NCCN/C1=C\C(=O)c1ccccc1	0	0	0	0	74	0
C1CCCCCC(NCCN2CCNCC2)CCCCC1	80	0	0	0	-	42
Cc1csc(SCC(=O)NCc2ccccc2)n1	0	0	0	0	0	0
CCOc1ccccc1-n1c(COc2ccccc2)nnc1SCC(N)=O	0	0	0	0	52	0
CN(C)c1nc(-c2ccccn2)nnc1-c1ccccc1	0	0	79	0	0	0
CCOC(=O)c1c(S(=O)(=O)Nc2ccc(F)cc2C)c(C)n(C)c1C	-	0	0	0	-	-
Cc1c(NC(=O)CSc2nnc3c4ccccc4n(CCc4ccccc4)c3n2)c(=O)n(-c2ccccc2)n1C	0	0	0	59.8	0	0
CC1=NNC(=O)C1CCC(=O)N/N=C/C(Br)=C/c1ccccc1 (centres undefined)	0	0	0	0	82	0
Cc1ccc(CNc2ccccc2C(=O)O)s1	-	0	0	0	-	-
Cc1cc(C(=O)N/N=C/c2c(C)[nH]n(-c3ccccc3)c2=O)n[nH]1	-	0	0	0	-	-
CCCCn1c(N)c(N(CCOC)C(=O)c2ccc(S(=O)(=O)N3CCCCCC3)cc2)c(=O)[nH]c1=O	-	-	0	-	-	-
CS(=O)(=O)N1CCCC(C(=O)NCCCN2CCC(Cc3ccccc3)CC2)C1 (centres undefined)	0	0	0	0	0	95.6
N/C(=N\NC(=O)c1sccc1OCc1ccc(Cl)cc1Cl)c1ccccn1	0	0	0	0	62	0
Cc1nc2ccc(NC(=O)c3ccccc3)cc2s1	0	0	0	0	0	0
COc1ccc(CN(C)C(=S)Nc2ccc(Cl)cc2)cc1	39	0	0	0	0	36
Cc1cccc(C)c1N1C(=O)CCC(C)(C)C1=O	-	0	0	0	-	-
CCc1nnc(NC(=O)C(NC(=O)c2ccccc2Cl)C(C)C)s1 (centres undefined)	0	0	0	0	0	0
COc1cccc(-c2nc(-c3ccccc3)no2)c1	0	0	0	0	0	0
CN1CCN(CCCNC(=O)c2ccc3c(Cl)c4c(nc3c2)CCCC4)CC1	-	0	0	0	-	-
CCCCCCCOC(=O)C[N+](C)(C)CCOC1CC2CCC1(C)C2(C)C (centres undefined)	101	0	0	0	0	85
COc1ccc(C(=O)N/C(=C\c2ccco2)C(=O)OCc2ccco2)cc1	0	0	0	0	-	0
SMILES	Ba/F3 V617F tox	KLF5 inh	aSyn UTR inh	IEC-6 cytotox	APP 5UTR inh	BaF3 tox
Cc1ccccc1NC(=O)c1cccc(NC(=O)c2ccco2)c1	-	0	0	0	-	-
CC(=O)c1ccc(NC(=O)CCNC(=O)c2ccc(Cl)cc2)cc1	-	0	0	0	-	-
CCc1ccccc1NC(=S)/N=C(\N)Nc1nc(C)c2cc(C)ccc2n1	54	0	0	0	0	55
COc1cccc2cc(C(=O)CS(=O)(=O)c3ccc(Cl)cc3)c(=O)oc12	-	0	0	0	-	-
C=CC(C)(C)c1c(O)c(CC=C(C)C)c(O)c2c(=O)c3ccc(O)c(O)c3oc12	-	-	73	-	-	-
CCOC(=O)N1CCC(N2CCCC(CO)(Cc3cccc(Cl)c3)C2)CC1 (centres undefined)	0	0	0	0	0	0
CC(=O)c1sc(NC(=O)C2COc3ccccc3O2)nc1C (centres undefined)	0	0	62	0	0	0
CCN(CC(=O)Nc1ccc(N2CCOCC2)cc1)C(=O)COc1ccccc1OC	0	0	0	0	0	0
COc1ccccc1NC(=O)Nc1nc(CC(=O)N2CCN(c3ccccc3F)CC2)cs1	-	-	0	-	-	-
CCn1c2nc(SCCN3CCOCC3)nnc2c2cc(C)cc(C)c21	-	0	0	0	-	-
CC(C)C(=O)Nc1cccc(C(=O)N2CCCCC2C)c1 (centres undefined)	32	0	0	0	0	49
O=c1c2ccccc2[nH]c(=S)n1CCCN1CCN(c2ccccc2F)CC1	-	0	0	0	-	-
Cc1cccc(OCC(O)CN2CC3(C)CC2CC(C)(C)C3)c1 (centres undefined)	0	0	0	0	49	0
COc1cccc(CNC(=O)CCCc2nnc3n(C)c(=O)c4sccc4n23)c1	-	0	0	0	-	-
CCC(O)C1CCN(C(=O)c2cc(COc3ccc4ncccc4c3)on2)CC1 (centres undefined)	47	0	0	0	0	68
COc1ccc(N2CC(O)=C(c3nc4ccccc4s3)C2=N)cc1	0	0	0	0	0	0
CNC[C@H](CC1CCCCC1)NC[C@H](Cc1ccccc1)NCCC12CC3CC(CC(C3)C1)C2	-	0	125	0	-	-
COc1ccc(NC(=O)C23CC4CC(C2)CC(n2cnc(Br)n2)(C4)C3)cc1Cl	0	0	0	0	47	0
CC1(C)N=C(N)N=C(N)N1c1cccc(CN)c1	61	0	0	0	-	58
Cc1ccccc1CNc1nc(N)n(-c2ccccc2)n1	0	0	0	0	0	96
Cc1cc(N2CCCC2=O)cc(C)c1S(=O)(=O)NCCOc1ccc(C(C)(C)C)cc1	0	0	0	0	0	36
Cc1ccc(NCc2n[nH]c(=S)n2Cc2ccccc2)cc1Cl	0	0	0	0	0	0
Clc1ccc(-c2c[n+](Cc3ccc(Br)cc3)c3n2CCCCC3)cc1	62	0	0	0	-	69
CCCCCN=C(N)N/N=C/c1c[nH]c2ccc(OC)cc12	-	-	108	-	-	-
O=C(CCN1C(=O)c2ccccc2S1(=O)=O)Nc1cc(Cl)ccc1Cl	-	-	0	-	-	-
SMILES	Ba/F3 V617F tox	KLF5 inh	aSyn UTR inh	IEC-6 cytotox	APP 5UTR inh	BaF3 tox
Cc1ccc(OCC(=O)NCc2cccs2)c([N+](=O)[O-])n1	0	0	0	0	0	0
CCOc1cc(/C=N/Nc2cccc(C(=O)O)c2)ccc1OC(=O)c1ccccc1	0	0	98	0	0	0
COCC(=O)Nc1ccc2c(c1)OCC(=O)N2Cc1ccc(C)cc1	-	0	0	0	-	-
CCOc1cc(C(=O)N/N=C(\C)Cc2ccc(OC)cc2)cc(OCC)c1OCC	0	0	0	0	86	0
Cc1cccc(N2C(N)=NC(N)=NC23CCCCC3)c1	61	0	0	0	0	61
COc1cc(/C=C2\CC(C(C)(C)C)C/C(=C\c3cc(OC)c(OC)c(OC)c3)C2=O)cc(OC)c1OC (centres undefined)	-	0	80	0	-	-
CCN(CC)S(=O)(=O)c1ccc2c(c1)C(=NO)c1cc(S(=O)(=O)N(CC)CC)ccc1-2	0	0	115	0	0	0
O=C(CCN1C(=O)COc2ccccc21)N1CCN(c2ccccn2)CC1	0	0	0	0	0	88
Nc1c(N=Nc2ccccc2F)c(=O)[nH]n1-c1ccccc1	0	0	0	0	0	0
CC(=O)Nc1ccc(NC(=O)c2cccc(-c3cc4ccccc4oc3=O)c2)cc1	0	0	0	0	0	0
